# Assay results from PubChem BioAssay (NCI).
# Compounds without any hit were thinned out: in the full panel of roughly 83,000, 20% have a hit.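 Cell lines were cultured in 96-well plates, exposed to a single compound concentration, and assessed for percent growth 48 hours later.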 A number with no mark means an inactive call. The source made the active and inactive calls. How the source made its calls: active means growth percent below 10; inactive means the rest.
# Key:
# Test in all cases: NCI-60 one-dose screen, 48 h (100 = growth as untreated, 0 = no growth, -100 = all killed)
# Conditions in all cases: 10 µM unless noted
# NCI-H23 lung = tested on: NCI-H23 lung
# NCI-H226 lung = tested on: NCI-H226 lung
# NCI-H322M lung = tested on: NCI-H322M lung
# HOP-62 NSCLC = tested on: HOP-62 NSCLC
# NCI-H460 lung = tested on: NCI-H460 lung
# HOP-92 NSCLC = tested on: HOP-92 NSCLC
# NCI-H522 lung = tested on: NCI-H522 lung
# A549/ATCC NSCLC = tested on: A549/ATCC NSCLC
# 786-0 renal = tested on: 786-0 renal
# COLO 205 colon = tested on: COLO 205 colon
Structure (SMILES),growth (NCI-H23 lung),growth (NCI-H226 lung),growth (NCI-H322M lung),growth (HOP-62 NSCLC),growth (NCI-H460 lung),growth (HOP-92 NSCLC),growth (NCI-H522 lung),growth (A549/ATCC NSCLC),growth (786-0 renal),growth (COLO 205 colon)
COc1cccc(-c2ccc(/C=N/NC(=O)c3[nH]c4ccc(Br)cc4c3-c3ccccc3)s2)c1,-41.9% (active),-1.63% (active),49.1%,14.6%,-15.4% (active),43.1%,-65.4% (active),10.7%,-12.2% (active),-28.7% (active)
N#CC1=C(c2cccs2)Nc2c(c(-c3ccccc3)nn2-c2ccccc2)C12C(=O)Nc1ccc(Cl)cc12 (stereo unspecified),23.8%,51.6%,47.1%,28.8%,6.17% (active),-8.79% (active),3.38% (active),24.4%,22.3%,-29.2% (active)
CC[C@]12C=CCN3CC[C@]4(C(=C(C(=O)OC)C1)Nc1cc(OC)c([C@@H]5[C@H]6O[C@H]6[C@@]6(CC)CC(C(=O)OC)=C7Nc8cc(O)ccc8[C@@]78CCN5[C@@H]68)cc14)[C@@H]32,-18.8% (active),-58.1% (active),33.6%,32.2%,-68.4% (active),-41.9% (active),-31.2% (active),17.2%,-8% (active),-70.2% (active)
CC1CCc2c(sc3nc(SCC(=O)c4cccc(Br)c4)n(-c4ccccc4)c(=O)c23)C1 (stereo unspecified),11.3%,19.7%,74.5%,39.9%,55%,44%,40.3%,92.3%,18.8%,25.3%
Cc1ccc(O)cc1Nc1nc(SCCN2CCOCC2)nc2c1cnn2CC(Cl)c1ccc(Br)cc1 (stereo unspecified),13.7%,27.5%,73.5%,23%,9.59% (active),-19.8% (active),15.8%,-9.82% (active),11.1%,85.9%
O=S(=O)(c1nc(-c2ccc(Br)cc2)oc1-c1ccc(Cl)cc1)N1CCCC(O)C1 (stereo unspecified),47.3%,60.4%,78.3%,102%,34.1%,-14.5% (active),49.2%,47.6%,58.9%,81%
NC(=O)c1ccc(-c2ccc3ncnc(N4CCc5cc(F)c(Cl)cc54)c3c2)cn1,70.9%,83.3%,24.1%,99.9%,79.6%,15.4%,94.1%,63%,66.5%,47.9%
COc1ccc(NC(=O)N/N=C/c2c[nH]c3ccccc23)cc1,40%,34.7%,43.2%,44.1%,14.9%,69.5%,-34.7% (active),45.6%,44.8%,4.05% (active)
CCCCN1C(=O)/C(=C\C(=O)c2cc3ccccc3oc2=O)c2ccccc21,79%,88.5%,99.4%,92.3%,86.4%,63.7%,-19.9% (active),106%,75%,-20.5% (active)
CC(=O)Nc1ccc(S(=O)(=O)Nc2ccc(-c3ccc4c(c3)NC(=O)/C4=C\c3ccc[nH]3)cc2)cc1,42.1%,85%,64.8%,87%,38.6%,91.5%,75.2%,79.6%,104%,96.6%
c1ccc(CSc2nnc(-c3ccc4nc(-c5ccccc5)[nH]c4c3)o2)cc1,68%,-40.1% (active),35.9%,-3.53% (active),-41.3% (active),32.2%,33.7%,-12.4% (active),-17.3% (active),78.3%
O=C1Nc2ccccc2/C1=C/C(=O)c1cc2ccccc2oc1=O,93.4%,93.7%,102%,101%,108%,119%,-34.9% (active),106%,117%,-15.4% (active)
COc1ccc(Nc2nnc(-c3c[nH]c4ccccc34)o2)cc1,82.7%,74.9%,89.8%,77.8%,96.3%,84.5%,32.2%,89.3%,91.9%,113%
Nc1cc(-c2c[nH]c3ccc(Cl)cc23)nc2cc(-c3c[nH]c4ccccc34)nn12,-56% (active),35.5%,5.87% (active),-48% (active),-65.9% (active),-22.8% (active),-75% (active),-8.14% (active),-52.1% (active),-86% (active)
Nc1nnc(-c2cncc(Br)c2)c(-c2c[nH]c3ccc(Cl)cc23)n1,84.5%,74%,80.9%,91.9%,86.9%,90.9%,68.1%,82.9%,73.9%,113%
O=CNc1ccc(-n2cnc3cc(-c4ccc(O)cc4)ccc32)cc1,86.5%,83.5%,91.1%,85.6%,87.4%,96.5%,82.1%,86.9%,101%,136%
CCOC(=O)c1ccc(NC(=S)NC(=O)c2cccc(NC(=O)c3ccc(C)cc3)c2)cc1,66.8%,32.2%,74.7%,40.4%,75.9%,36.4%,50.6%,48.2%,81.2%,77.9%
COc1ccc(N=Nc2c(N)nn3c(-c4ccc(OC)c(OC)c4)ccnc23)cc1,72.8%,94.8%,88.5%,21.5%,85.2%,67.6%,78.7%,74%,76.2%,103%
O=C(CSc1nc2c(c(=O)[nH]1)CCCC2)Nc1ccccc1C(=O)O,99.9%,101%,102%,104%,120%,117%,83.8%,103%,103%,124%
Cn1cc(-c2cc(N)n3nc(-c4c[nH]c5ccccc45)cc3n2)c2cc(Br)ccc21,-75.2% (active),-11.9% (active),-37.2% (active),-76.9% (active),-59% (active),-74.5% (active),-74.7% (active),-50% (active),-73.7% (active),-90.1% (active)
COc1ccc2[nH]c(=O)c(CSc3ccccc3Nc3nccc(-c4ccc5c(c4)OCO5)n3)cc2c1,94.9%,76.1%,92.5%,94.1%,83.5%,90.3%,66.1%,76.3%,90.1%,101%
COc1ccc(C2=NN(C(=O)[C@H]3[C@@H](c4ccco4)c4sc(=O)[nH]c4S[C@@H]3C)C(c3ccc4ccccc4c3)C2)cc1 (stereo partly specified),33.8%,29.3%,49.1%,59.7%,23.8%,29.1%,4.06% (active),17.6%,44.6%,7.92% (active)

Structure (SMILES),growth (NCI-H23 lung),growth (NCI-H226 lung),growth (NCI-H322M lung),growth (HOP-62 NSCLC),growth (NCI-H460 lung),growth (HOP-92 NSCLC),growth (NCI-H522 lung),growth (A549/ATCC NSCLC),growth (786-0 renal),growth (COLO 205 colon)
CCOc1ccccc1[C@H]1C(C(=O)c2ccc(Cl)cc2)C2(N[C@@H]1c1ccccc1)C(=O)Nc1ccc(Cl)cc12 (stereo partly specified),21.5%,20.3%,48.7%,42.6%,17.3%,2.97% (active),34.1%,40.5%,35%,15.3%
COc1cncc(-c2ccc3ncnc(N4CCc5ccc(Cl)cc54)c3c2)c1,8.73% (active),31.8%,-2.19% (active),51.3%,51.8%,-56.9% (active),36.6%,29.9%,-74.2% (active),38.4%
CC1CCc2c(sc3nc(SCC(=O)c4cccc([N+](=O)[O-])c4)n(-c4ccccc4)c(=O)c23)C1 (stereo unspecified),47.4%,66.6%,97.9%,77.7%,97.1%,85.5%,54.3%,89.7%,56.6%,106%
COc1ccc2ccccc2c1/C=C1\SC(=Nc2ccc(O)cc2)NC1=O,19.3%,-5.11% (active),32.7%,23.8%,11.1%,18.3%,-24% (active),11.5%,17.7%,-22.2% (active)
CC1=C(C)C(=O)C(NCCN2CCOCC2)=C(Br)C1=O,-0.608% (active),67.1%,91.5%,87.2%,98%,38.7%,-18.4% (active),87.6%,100%,130%
Cn1cc(-c2cc(N)n3nc(-c4c[nH]c5ccc(F)cc45)cc3n2)c2cccnc21,-68.2% (active),-67.5% (active),-37.5% (active),-85.9% (active),-50.6% (active),-73.7% (active),-68.8% (active),-87.1% (active),-95.2% (active),-79.1% (active)
CN(C)c1nc(NCCNS(=O)(=O)c2ccc(C3=Nc4c(N)nc(N)nc4NC(c4ccc(C(F)(F)F)cc4)C3)cc2)nc(N2CCOCC2)n1 (stereo unspecified),74%,54.1%,84.2%,51.8%,35.6%,-17% (active),35%,40.2%,20.2%,-14.2% (active)
COc1ccc(-c2cc(-c3cc(OC)c(OC)c(OC)c3)[nH]c(=O)c2C#N)cc1,86%,23.4%,5.73% (active),12.9%,52.4%,-33.5% (active),50.6%,59.3%,-65.4% (active),130%
Nc1cc2ccccc2c(=O)n1NC(=O)c1ccc(Br)cc1,81.8%,69%,74.4%,–,98.6%,103%,96.7%,100%,107%,114%
C=CCSc1nnc(-c2c(C)nc3sccn23)o1,88.7%,76.1%,84.9%,106%,95.8%,72.4%,89%,92.7%,89.8%,107%
O=C(CSc1nc2ccccc2c(=O)[nH]1)Nc1ccccc1C(=O)O,104%,102%,101%,97.8%,118%,118%,107%,112%,107%,124%
CNS(=O)(=O)N1CCc2c(Br)c3c(c(OC)c2C1CCc1ccccc1)OCO3 (stereo unspecified),-19.5% (active),-70.3% (active),4.7% (active),-18.6% (active),-67.7% (active),-54.3% (active),-12.3% (active),16.6%,-44.9% (active),-51.3% (active)
NC(=Nc1ccc(OCCCCCCCCn2cnnn2)cc1)c1ccccc1,10.8%,21.3%,57%,18.6%,–,82.5%,–,23.7%,34.5%,–
COc1ccc(-c2cc(-c3ccccc3)c(C#N)c(=O)[nH]2)cc1S(N)(=O)=O,106%,103%,113%,97.6%,104%,110%,93.3%,98.7%,94.7%,118%
N#CC1=C(c2cccs2)Nc2c(c(-c3ccccc3)nn2-c2ccccc2)C12C(=O)Nc1ccc(Br)cc12 (stereo unspecified),2.18% (active),13%,26.9%,-75.2% (active),-46.7% (active),-24.7% (active),-12.4% (active),-9.72% (active),-22.7% (active),-83% (active)
Cc1ccc(C(=O)Nc2cc(-c3ccccc3)cc(C(F)(F)F)c2)cc1C#Cc1cnc2cccnn12,63.3%,51.2%,102%,108%,51.1%,95.4%,56.3%,68.9%,60%,73.1%
CCOc1ccccc1[C@H]1C(C(=O)c2ccc(Cl)cc2)C2(N[C@@H]1c1ccccc1)C(=O)Nc1ccc(Br)cc12 (stereo partly specified),-39.1% (active),-68.4% (active),15.8%,7.94% (active),2.95% (active),-46.9% (active),-4.42% (active),41%,-76.5% (active),-82.3% (active)
O=C(CSc1nnc(-c2ccc(-c3nc4ccccc4[nH]3)cc2)o1)Nc1ccccc1,63.1%,76.1%,84.4%,63.2%,12%,54.1%,78%,51.8%,22%,118%
O=C1NC(=S)/C(=C/c2cn(-c3ccccc3)nc2-c2ccccc2)S1,12.5%,34.1%,31.7%,72.6%,9.19% (active),13.7%,-9.92% (active),17.7%,20.8%,33.2%
Nc1nn2c(-c3cc4cc(Br)ccc4oc3=O)ccnc2c1N=Nc1ccc(S(N)(=O)=O)cc1,50.6%,77.6%,78.3%,41.8%,52%,83.2%,93.3%,107%,86.1%,96.5%
COc1ccc2[nH]cc(-c3cc(N)n4nc(-c5c[nH]c6ccccc56)cc4n3)c2c1,-12.1% (active),74.5%,18.3%,-45.2% (active),-22.8% (active),-1.68% (active),-65.3% (active),1.46% (active),-88.3% (active),-82.5% (active)
CCOc1ccc2[nH]c(=O)c(C(c3nnnn3CC3CCCO3)N3CCN(Cc4ccccc4)CC3)cc2c1 (stereo unspecified),76.6%,73.6%,101%,102%,84.7%,54%,84.7%,92.7%,41.7%,106%
